Drawing on PubChem BioAssay, this text covers composite z-score for 11 compounds.

SMILES strings stand for the structures.

Dickkopf-related protein 1 (Homo sapiens), sequence (O94907 whole entry, looked up): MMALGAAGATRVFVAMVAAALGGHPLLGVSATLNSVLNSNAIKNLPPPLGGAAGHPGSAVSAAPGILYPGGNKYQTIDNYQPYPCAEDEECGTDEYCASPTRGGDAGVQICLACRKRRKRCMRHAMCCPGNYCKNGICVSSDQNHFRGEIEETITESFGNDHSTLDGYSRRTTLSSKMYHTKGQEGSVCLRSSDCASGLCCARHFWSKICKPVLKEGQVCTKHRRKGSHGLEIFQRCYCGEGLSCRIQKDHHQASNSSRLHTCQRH

The assay concerns the target Dickkopf-related protein 1 (Homo sapiens) (UniProt O94907). As to the kind of experiment: small molecules binding DKK1 protein – biochemical, small-molecule microarray, 635 nm fluorescence scan, primary screen (AID 1106).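 Also: score merges emission near 667 nm with signal to noise over three replicate slides.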 The settings on record: higher = more signal.
In turn, `COCCOC(=O)N1C(=O)[C@@]2(c3cc(C#CCCO)ccc31)[C@H](C(=O)N1CCCCCCC1)[C@H]1C(=O)O[C@H](c3ccccc3)[C@H](c3ccccc3)N1[C@@H]2c1ccc(OCCO)cc1` yielded a composite z-score of 1.63.

`C=CC[C@@]12N=C(c3ccc(OCCCO)cc3)O[C@@H]1c1ccccc1N(C)C2=O`: the composite z-score stood at 0.498.

Compound `O=C1C2C=CC(C(O)Cc3ccccc3)N(n3cnnc3)C2C(=O)N1Cc1ccccc1` (stereo unspecified) showed a composite z-score of -0.387.

For `CCN(CC)c1ccc(N2CC=CC34O[C@@H]5C=CCCOC(=O)C5[C@H]3C(=O)N(CCCCCCO)[C@@H]4C2=O)cc1` (stereo partly specified), the composite z-score is -0.555.

On to `O=C1c2ccccc2[C@](Cc2ccccc2I)(C(=O)NCCN2CCOCC2)[C@H](c2ccc(CO)cc2)N1C1CCCCC1`, for which the composite z-score stood at 0.941.

Compound `[N-]=[N+]=Nc1ccccc1[C@@H]1OC(c2ccc(OCCCO)cc2)=N[C@]1(CCS(=O)(=O)c1ccccc1)C(N)=O` had a composite z-score of -0.329.

For `CN(C)C(=O)[C@@]1(CCS(=O)(=O)c2ccccc2)COC(c2ccc(OCCCO)cc2)=N1`, the composite z-score was -0.471.

Turning to `CC(C)C[C@@H]1NC(=O)[C@@H]2C[C@H](C(=O)O)[C@H](c3cccc(OCCO)c3)N2C1=O`, the composite z-score is -0.176.

As to `CCOC(=O)C[C@H]1[C@H](OC(=O)c2ccc(-c3ccccc3)cc2)[C@@H](NC(=O)Cc2ccc(OC)cc2)c2cc(OCCCO)ccc2N1C(=O)c1ccccc1`, the composite z-score is -0.384.

The compound `C=C(CCCC)/C(=C/C[C@H](OC(C)=O)c1ccccc1OCCO)c1cc(C(=O)OC)ccc1OC` displayed a composite z-score of -0.358.

As for `C=CCC(OC(C)=O)[C@@H]1[C@@H](N(Cc2ccc(-c3ccccc3)cc2)C(=O)c2cccc3ccccc23)c2cc(OCCCO)ccc2N1C(=O)c1ccc(-c2ccccc2)cc1` (stereo partly specified), the composite z-score was -0.111.
